Compound activity deposited in PubChem by National Center for Advancing Translational Sciences (NCATS).
A selection: hits, their analogues and other compounds. The true share with any hit is near 4.7%.
D1 ag – agonists of human D1 dopamine receptor | activation, % at 2 µM | AID 504660 | P21728 | HEK293 T-REx D1 cells, calcium flux, agonist mode | 360,000 tested, 1% active
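Tetracycline-induced HEK293 TREx D1 cells, force-coupled to calcium signalling, were dye-loaded with a no-wash calcium kit. Compound was pin-added after a 10 s baseline. Fluorescence was read kinetically at 1 cycle/s for 180 s, with calcium rises flagged as agonism.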
D1 antag – human D1 dopamine receptor antagonism; P21728; HEK293 TREx D1 cells, calcium flux, dopamine EC80; stronger effect = lower value; activity change, negative = inhibition, % at 10 µM; 360,000 tested, 3.2% active; in the data active means activity change below about -30%
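Compound effects on dopamine-evoked calcium signalling were measured in tetracycline-induced HEK293 Trex D1 cells. Dopamine at EC80 followed a 180 s compound pre-read, and fluorescence was tracked kinetically for 180 s more.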
TRHR PAM – allosterically enhances the human TRH receptor; P34981; TRHR cells, fluo-8 calcium fluorescence, EC20 TRH enhancement; enhancement, % at 2 µM; 360,000 tested, 0.66% active; in the data active means enhancement above about 30%
Target sequence (P34981 whole entry, looked up): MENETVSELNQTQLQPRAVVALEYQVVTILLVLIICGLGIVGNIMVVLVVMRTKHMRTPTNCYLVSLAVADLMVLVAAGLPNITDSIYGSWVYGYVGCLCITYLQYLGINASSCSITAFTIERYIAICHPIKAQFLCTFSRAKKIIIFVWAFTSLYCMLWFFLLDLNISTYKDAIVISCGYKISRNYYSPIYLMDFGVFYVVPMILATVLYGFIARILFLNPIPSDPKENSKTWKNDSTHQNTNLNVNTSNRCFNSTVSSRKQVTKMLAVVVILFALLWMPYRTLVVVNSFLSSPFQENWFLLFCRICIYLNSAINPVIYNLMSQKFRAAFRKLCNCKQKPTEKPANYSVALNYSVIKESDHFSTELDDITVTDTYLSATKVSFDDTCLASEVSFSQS
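Enhancer read-out: after compound pinning and an initial kinetic agonist-mode read, an EC20 of TRH (10 nM final) was injected and fluo-8 calcium signal (Ex 480/Em 530) followed at 1 s/cycle for 100 cycles in TRHR-expressing cells.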
TRHR ag – agonists of human TRH receptor; P34981; TRHR cells, calcium flux fluo-8, FDSS agonist mode; activation, % at 2 µM; 360,000 tested, 0.18% active; AID 493084
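Fluo-8-loaded TRHR cells; 10 s baseline, compound added, kinetic Ca2+ fluorescence read 1/s, agonist mode.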
D1 potentiator – enhances dopamine response at the human D1 receptor; 360,000 tested, 0.036% active; HEK293 TREx D1 cells, calcium flux, dopamine EC20 potentiation; P21728; AID 504651; potentiation, % at 10 µM; in the data active means potentiation above about 30%
Large screens that a line does not name were inactive; ! = not active in a repeat. Unless noted, no stated cut-off is given here; in the data, active means activation above about 30%; inactive means the rest.

CCOC(=O)COc1ccc(/C=C2/C(=O)NN(c3ccc(F)cc3)C2=O)cc1OC	TRHR PAM 38
COc1ccccc1CNC(=O)Cn1c(=O)nc(-c2ccccc2)c2ccccc21	none
Cc1nc(-c2cccc(NC(=O)Nc3ccc([N+](=O)[O-])cc3)c2)no1	D1 antag -45
CCc1ccccc1NC(=O)c1cc2sc(Cl)cc2n1CC	none
O=c1[nH]c(C2CCCN(S(=O)(=O)c3ccc(F)cc3)C2)nc2c1nnn2Cc1ccc(F)cc1 (stereo not given)	none
S=C1NC2=C(CCCC2=C2SCCS2)C(c2ccccc2)N1 (stereo not given)	TRHR PAM 37.3
O=c1[nH]c(-[n+]2ccccc2)c(/C=N/NC([S-])=Nc2ccccc2)s1	D1 ag 174, TRHR ag 56
CCOc1ccc(NC(=O)c2cc3c(s2)-c2ccccc2OC3)cc1	none
CCc1ccc(NC(=O)c2ccc(F)c(S(=O)(=O)NCCc3ccc(OC)c(OC)c3)c2)cc1	none
COc1ccccc1NS(=O)(=O)c1ccc(C(=O)NCc2ccncc2)cc1	none
CCc1ccc(C(=O)NC(=S)NCc2cccnc2)cc1	D1 antag -35
O=C(CNC1CCCCC1)Nc1ccc(Cl)cc1	none
CCCN1C(=O)/C(=C/c2c(N3CCNC(=O)C3CC(=O)OCC)nc3c(C)cccn3c2=O)SC1=S (stereo not given)	D1 ag 216, TRHR ag 68
CCCCCC1NC(=O)NC1CCCCCC(=O)O (stereo not given)	none
CC(CNC(=O)c1ccc2nc(CCc3ccccc3)oc2c1)c1ccccc1 (stereo not given)	none
COc1cc2cc(CNc3ccccc3)c(=O)n(CC(=O)Nc3cc(C)cc(C)c3)c2cc1OC	TRHR ag 34
CN(C)S(=O)(=O)c1ccc(NC(=O)C2CC3C=CC2C3)cc1 (stereo not given)	D1 antag -30.2
COc1ccccc1NS(=O)(=O)c1cccc(C(=O)OCC(=O)Nc2cc(C)on2)c1	D1 antag -32
Cc1ccc(NC(=O)Cn2cc(S(=O)(=O)Cc3ccc(F)cc3)c3ccccc32)cc1Cl	none
O=C(Nc1ccc(Cl)cc1)Nc1nc(-c2sccc2Br)cs1	none
CCCc1cc(NCCCN(C)C)n2c(nc3ccccc32)c1C#N	D1 antag -38
Cc1ccc2c(c1)cc1c(=O)n(CC(=O)NC(C)CCc3ccccc3)nc(C)n12 (stereo not given)	none
O=S(=O)(c1cccc(F)c1)N1CCC(Oc2ccc(-n3cnnn3)cc2)CC1	D1 antag -30
COc1cccc(OCc2nc3ccccc3n2C)c1	none
COc1ccc(NC(=O)c2nnn(Cc3ccccc3C)c2N)c(OC)c1	none
CCCNC(=O)c1ccc(-n2c(-c3ccccc3)cc3c2CCCCC3)cc1	none
CC(C)NS(=O)(=O)c1ccc(Oc2ncc(C(F)(F)F)cc2Cl)cc1	none
O=C(CCC(=O)Nc1cccc2ccccc12)N/N=C/c1ccco1	none
COc1ccc(-c2noc(-c3ccc(NCCc4ccccc4)c([N+](=O)[O-])c3)n2)cc1OC	none
COc1cccc(NC(=O)c2sc(-n3nc(C)c(Cc4ccccc4Cl)c3C)nc2C)c1	none
Cc1cccc(Nc2n[nH]c(C)c2[N+](=O)[O-])c1	D1 antag -37
COc1ccc(C(=O)NC2CC2)cc1OC1CCN(Cc2ccccc2O)CC1	D1 antag -38
C=CCn1c(SCC(=O)N2CCOCC2)nc(O)cc1=O	none
O=C(NCn1ccc(=O)[nH]c1=S)c1ccccc1	D1 antag -46
O=C(CCn1nnnc1CN1CCOCC1)N1CCC(c2ccccc2F)C1 (stereo not given)	none
CN(C)CCN1C(=O)C(O)=C(C(=O)c2cc3ccccc3o2)C1c1cccc(Br)c1 (stereo not given)	D1 antag -38
C=C(C)CC1Nc2ccccc2NC1CC(=C)C (stereo not given)	D1 antag -62
CCC(CC)C(=O)Nc1c2c(nn1-c1ccc(OC)cc1)CS(=O)(=O)C2	none
COC(=O)c1ccc(Cn2ncc3c4sc(C)cc4n(C)c3c2=O)cc1	none
CCOc1ccc(NC(=O)C2CCN(C(=O)NC3CCCCC3)CC2)cc1	D1 antag -35
S=C(Nc1ccc(Cl)c(Cl)c1)NC1CCN(Cc2ccccc2)CC1	D1 ag 47, D1 antag -43
C=CCn1c(SCC(=O)N2CCCCC2)nc(O)cc1=O	D1 antag -63
C/C(=N\NC(=O)c1c[nH]c2ccccc12)c1ccc(C)o1	D1 antag -66
COc1nsnc1NS(=O)(=O)c1ccc(NC(=S)NC(=O)c2cccnc2)cc1	none
COc1ccc(CCCc2nnc(SCC(=O)Nc3ccc(C)c(C)c3)o2)cc1	D1 antag -32!
Cc1ccc(NC(=O)Cc2sc(C)nc2-c2ccc(C)cc2)cc1	D1 antag -35
COc1ccc(OC)c(NC(=O)Cc2c(C(=O)O)[nH]c3ccc(Cl)cc23)c1	none
Cc1nc2nncn2c(NCc2ccc(Cl)cc2)c1C	D1 antag -34
O=S(=O)(c1cccc(-c2nnc3n2CCCCC3)c1)N1CCCC1	TRHR PAM 33.7
CC(=O)OC1COC(OC2C(O)C(C)OC(OC3C(OC4CCC5(C)C(CCC6(C)C5CC=C5C7CC(C)(C)CCC7(C(=O)O)CCC56C)C4(C)CO)OCC(O)C3O)C2O)C(O)C1OC(C)=O (stereo not given)	D1 ag 323
Cc1cccc(C(=O)N2CCCCC2CCN2CCCCC2)c1 (stereo not given)	none
COc1ccc(C)cc1NC(=O)CCS(=O)(=O)c1cc2c3c(c1)CCN3C(=O)CC2	none
COc1c(Cl)cccc1NC(=O)c1c(NC(=O)Cc2ccccc2)sc2c1CCCC2	none
CCc1ccc(NCc2cc3cc4c(cc3n(CC(=O)Nc3ccc(Cl)cc3)c2=O)OCO4)cc1	D1 ag 176
Cc1cc(=O)n(Cc2cccc(Br)c2)c2c1c(C)nn2-c1ccccc1	D1 antag -79
COC(=O)CN1C(=S)N(c2ccc(F)cc2)C(=O)C1CC(=O)Nc1ccc(F)cc1 (stereo not given)	D1 antag -51
CCCc1cc(C(=O)OC)c(NC(=O)CCCC(=O)O)s1	TRHR PAM 36
Cc1csc(NC(=O)CSc2nnc(-c3ccoc3C)o2)n1	none
O=S(=O)(c1ccccc1)C1CON(Cc2ccccc2)C1c1ccccc1 (stereo not given)	none
CN(C(=O)c1cccc(N2C(=O)C3CC=CCC3C2=O)c1)C1CCCCC1 (stereo not given)	D1 antag -30
COc1ccc(Nc2nc(-c3sc(N)nc3C)cs2)cc1	none
Cc1ccc(C(C)C)c(OCCSc2nc(-c3ccccc3F)nc3cc(=O)[nH]n23)c1	D1 ag 37.6
CC1(C)C=C(c2ccc(C=O)s2)CC(C)(C)N1C=O	D1 antag -31
CCCc1cc(=O)oc2cc(C)cc(OCC(=O)NCCCN3CCCC3=O)c12	none
Cc1cccc(-c2nc3c4ccccc4nc(N4CCN(c5ccc(F)cc5)CC4)n3n2)c1	none
